Inhibition data for 25 molecules are collected here from PubChem BioAssay AID836 (Columbia University Molecular Screening Center, 2007).

In all, about 91,000 compounds went through this assay and about 160 (0.18%) were called active.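 Rule for the calls: active = inhibition above the batch mean plus 3 SD and confirmed as a hit by visual image inspection (cut at about 30% in these data, passing the limit was not always enough); inconclusive = above the inhibition threshold but rejected on visual inspection; inactive = the rest.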 The list comes from a sample in which actives are over-represented; it also holds similar structures and randomly drawn compounds.

The assay in a line: disruptors of actin filament network in HUVEC – imaging, phalloidin staining, high-content imaging, primary screen (AID 836). Particulars: HUVEC TNFa F-actin phalloidin imaging, at 2 µM, hits give high values.
In the case of `N#C/C(=C(/O)Cc1cccc2ccccc12)c1nc2ccccc2s1`, the inhibition is 18.2% (inactive).
The figure for `O=C(CNC(=O)c1ccccc1)NCC(=O)OCc1ccc(Cl)cc1` is -29.4% (inactive).
The value for `O=C(NN1C(=O)C2C3C=CC(C4CC34)C2C1=O)c1ccc(Cl)cc1` (stereo not given) was -3.8% (inactive); that for `CCCCCCOC(=O)NCC(O)c1ccccc1` (stereo not given) was 61.8% (active); that for `CCC(=O)OCc1c(C(F)(F)F)nn(C)c1Oc1cccc(C(F)(F)F)c1` was -4% (inactive).
The value for `O=C1CN(c2nc(-c3ccccc3)c3cc(Br)ccc3n2)c2ccccc2N1` was -17.8% (inactive); that for `Cc1ccc(OCC(=O)Nc2cccc3c2CCCC3)cc1C` was -5.6% (inactive).
`COc1ccc(CCN(C(=O)COc2ccccc2)c2nc(-c3ccccc3)cs2)cc1OC`: the inhibition is -22.5% (inactive).
The value for `Cc1[nH]n(-c2ccccc2)c(=O)c1CCOC(=O)c1ccc(C(F)(F)F)cc1` was -0.4% (inactive).
The value for `O=C(CNC(=O)c1cc2c(s1)CCC2)Nc1ccccc1Br` was 9.1% (inactive); that for `CCC(C)n1c(-c2cc(OC)c(OC)c(OC)c2)nc2nc3ccccc3nc21` (stereo not given) was -3.2% (inactive).
The value for `COc1ccc(CCNC(=O)CSc2nnc(-c3cccc(F)c3)o2)cc1OC` was 2.3% (inactive); that for `Cc1ccc2nc(Nc3ccccc3O)nc(-c3ccccc3)c2c1` was -0.7% (inactive).
With `Cc1n[nH]c(=O)n1-c1ccc(Oc2ccccc2)cc1`, the inhibition is 22.6% (inactive).
For `CC(=O)NNc1cc(=O)c2c(=O)n(C)c(=O)n(C)c2[nH]1`, the inhibition was -8.3% (inactive).
The value for `CC(Oc1ccc(-c2ccccc2)c(F)c1)c1ccn(S(=O)(=O)c2cccc3ccccc23)n1` (stereo not given) was 1.3% (inactive); that for `O=[N+]([O-])c1cccc(-c2nnc3c4ccccc4c4ccccc4n23)c1` was 5.3% (inactive).
The figure for `O=C(Nc1ccc(-n2ccnc2P(=O)(O)c2ccccc2)cc1)c1ccccc1Br` is -15.1% (inactive); for `Cc1cccc(-n2cnc(C(=O)Nc3cccnc3)c2)n1` it is 1.4% (inactive).
On to `COc1ccc(Cl)cc1NC(=O)CN(C)C(=O)CNC(=O)C12CC3CC(CC(C3)C1)C2`, for which the inhibition was 16% (inactive).
Turning to `CCOC(=O)NNC(=O)c1ccc(Cl)cc1`, the inhibition is 18% (inactive).
As to `O=C(CSc1ccc(/C=N/NC(=O)c2cccc(F)c2)o1)Nc1ccccc1`, the inhibition is 1.1% (inactive).
The value for `O=C(O)COc1ccc(-c2nccc(-c3cccs3)n2)cc1` was 29.5% (inactive); that for `FC(F)(F)c1cccc(-c2cc3ccccc3nc2N2CCCC2)c1` was -10% (inactive).
The figure for `Cc1cc(C)cc(OCC(=O)Nc2nc3ccc([N+](=O)[O-])cc3s2)c1` is -19.8% (inactive).
